Assay results reported in PubChem BioAssay.
The source made the active and inactive calls. The rule behind the calls is not given here.

target: L-lactate dehydrogenase (Plasmodium falciparum (isolate CDC / Honduras)) (UniProt Q27743); test: PfLDH activity inhibition – cell lysate, 3D7 strain, counter-screen for P. falciparum growth inhibition project (AID 2304);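 note: 0% = vehicle and 100% = reference inhibitor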; details: P. falciparum 3D7 crude extract, LDH APAD/NBT absorbance; at 2 µM; stronger effect = higher value
Sequence (Q27743 whole entry, looked up): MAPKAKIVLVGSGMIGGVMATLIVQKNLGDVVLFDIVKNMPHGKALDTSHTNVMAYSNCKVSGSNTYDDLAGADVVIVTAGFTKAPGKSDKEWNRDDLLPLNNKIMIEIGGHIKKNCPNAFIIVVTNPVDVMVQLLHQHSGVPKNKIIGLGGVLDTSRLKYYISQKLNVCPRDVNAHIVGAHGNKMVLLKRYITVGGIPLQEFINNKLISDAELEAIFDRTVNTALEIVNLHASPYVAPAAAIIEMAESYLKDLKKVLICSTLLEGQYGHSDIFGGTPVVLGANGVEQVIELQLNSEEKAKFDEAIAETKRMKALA

Structure (SMILES) | inhibition
CC(C)COc1ccc(Cl)cc1Cc1ccc(-c2nc3cc(F)c(F)cc3[nH]2)o1 | 4% (inactive)
Oc1ccc(CCNc2nc(NCCCOc3cccc(CN4CCCCC4)c3Cl)nc(N3CCNCC3)n2)cc1 | 5% (inactive)
O=c1[nH]c2c(cc1CNC1CCCCC1)c(-c1ccc(F)cc1)nn2-c1ccccc1 | 6% (inactive)
NC(N)=Nc1ccc(OCCCCCOc2ccc(N=C(N)N)cc2)cc1 | -1% (inactive)
COC(=O)c1cccc(CNCc2ccc(-c3ccc(-c4nc5ccc(C(F)(F)F)cc5[nH]4)s3)cc2)c1 | -2% (inactive)
COc1ccc2ncc(C#N)c(CCN3CCC(NCc4ccc5c(c4)NC(=O)CO5)CC3)c2c1 | -3% (inactive)
CC(Nc1nc(Nc2ccc(F)cc2)nc(SCC(N)=O)n1)c1ccccc1 (stereo not drawn) | -2% (inactive)
Cn1ccnc1CNC(=O)c1ccc(-c2ccc(-c3nc4ccc(C(F)(F)F)cc4[nH]3)s2)cc1 | 3% (inactive)
COc1cc2c(cc1S(=O)(=O)c1ccc(NC(=O)c3cccc(C(F)(F)F)c3)cc1)CCN(C)CC2 | 3% (inactive)
CCOc1ccc2c(NN=Cc3cccc(F)c3)cc(C)nc2c1 | 7% (inactive)
Clc1ccc(OCc2ccccc2)c(-c2nc(-c3nc4ncc(Br)cc4[nH]3)cs2)c1 | -2% (inactive)
O=C(CC1CCCC1)Nc1ccc2c(c1)CCC2 | 2% (inactive)
Clc1ccccc1CNc1noc(-c2sccc2Br)n1 | -7% (inactive)
COc1ccc(NC(=O)Nc2ccc(-c3ccc(-c4nc5ccccc5[nH]4)cc3)cc2)cc1 | 5% (inactive)
Nc1cc(-c2cc3c(OCc4ccccc4)cccc3[nH]2)ccn1 | 4% (inactive)
CCNc1cc(C(=O)N[C@@H](Cc2ccccc2)[C@H](O)CNC2C3CC4CC(C3)CC2C4)cc(N2CCCCS2(=O)=O)c1 (stereo partly drawn) | 6% (inactive)
CCCNCc1ccc(-c2ccc(CN(C(=O)c3nn(-c4ccccc4)nc3C)C3CCOCC3)cc2)nc1 | 4% (inactive)
CN1CCCN(Cc2ccc(-c3cccc(NC(=O)c4cccc(C#N)c4)c3)cc2)CC1 | -2% (inactive)
COc1ccc(NC(=O)Nc2cccc(-c3ccc(-c4nc5ccc(C(F)(F)F)cc5[nH]4)cc3)c2)cc1 | 6% (inactive)
CCC(C)NS(=O)(=O)c1ccc2nc(Nc3ccc(C)c(Cl)c3)n(C3CCCCC3)c2c1 (stereo not drawn) | 5% (inactive)

Structure (SMILES) | inhibition
COc1ccc(N2CCN(CCCC/C=C/c3ccc(NC(=O)c4cc(Cl)cc(Cl)c4)cc3)CC2)c(OC)c1 | 5% (inactive)
CC(C)(C)c1ccc(CN2CCC(NC(=O)c3cc(-c4cccc(C(F)(F)F)c4)cs3)C2)cc1 (stereo not drawn) | -1% (inactive)
COc1ccccc1/C=C/C(=O)NCCC1CCN(CCCCCNC(=O)/C=C/c2ccc(Cl)c(Cl)c2)CC1 | -4% (inactive)
O=C(NC1CC1)c1cnc(N2CCC(Oc3ccc(Cl)cc3)CC2)c(Cl)c1 | -5% (inactive)
Cc1ccc(C=C2SC(=Nc3ccccc3)NC2=O)c(C)c1 | -2% (inactive)
O=C(Nc1cccc(-c2cc3ccccc3[nH]2)c1)C1CCN(Cc2ccccc2O)CC1 | -1% (inactive)
C=CCN(c1nc(NC)nc(NCc2c(OC)cccc2OC)n1)C1CCCC1 | -3% (inactive)
O=C(/C=C/c1ccc(Cl)c(Cl)c1)NCCCCCN1CCCC(C(=O)Nc2cccc(Cl)c2)C1 (stereo not drawn) | -2% (inactive)
CN(CCCNCc1ccc2ccccc2c1)CCCNCc1ccc2ccccc2c1 | 1% (inactive)
Fc1cccc(COc2ccc(Nc3ncnc4sc(C#CC5CCCCN5)cc34)cc2Cl)c1 (stereo not drawn) | 3% (inactive)
COc1ccc(-c2cc(NCc3ccc(-n4ccnc4)cc3)nc(Nc3ccccc3)n2)cc1 | 0% (inactive)
Cc1cc(NN=Cc2ccccc2Cl)c2cccc(C)c2n1 | 2% (inactive)
Cc1cc(CN2CCC(Nc3ncc(-c4ccsc4)c4nc(C(F)(F)F)ccc34)CC2)no1 | -3% (inactive)
O=C(/C=C/c1ccc(Cl)c(Cl)c1)NCCCCN1CCCN(C(=O)Nc2cc(Cl)cc(Cl)c2)CC1 | 2% (inactive)
NC1CCN(c2nc(NCCCc3ccc(O)cc3)nc(NCc3ccccc3-c3ccccc3)n2)CC1 | 4% (inactive)
O=C(Nc1cccc(C(F)(F)F)c1)Nc1nc2ccc([N+](=O)[O-])cc2s1 | 0% (inactive)
CC(=O)Nc1cccc(CNCc2ccc(-c3cnc(N4CCCC(c5ccccc5)C4)nc3)cc2)c1 (stereo not drawn) | 3% (inactive)
CS(=O)(=O)N(c1cccc(F)c1)c1cc(C(=O)N[C@@H](Cc2ccccc2)[C@H](O)CNCc2cccc(C(F)(F)F)c2)cc(N2CCCC2=O)c1 | 1% (inactive)
CN(C)CCNC(=O)c1ccc(-c2cnc3ccc(NCc4ccc(Cl)c(Cl)c4)nn23)cc1 | -5% (inactive)

system: not listed separately; test: inhibition of 3D7 malaria parasite growth – strain 3D7 (AID 2306);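 note: 0% = DMSO wells and 100% = chloroquine plus artemisinin control wells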; details: P. falciparum 3D7 erythrocytic growth, LDH absorbance, 72 h; at 2 µM; stronger effect = higher value

Structure (SMILES) | growth inhibition
CC(C)COc1ccc(Cl)cc1Cc1ccc(-c2nc3cc(F)c(F)cc3[nH]2)o1 | 95% (active)
Oc1ccc(CCNc2nc(NCCCOc3cccc(CN4CCCCC4)c3Cl)nc(N3CCNCC3)n2)cc1 | 102% (active)
O=c1[nH]c2c(cc1CNC1CCCCC1)c(-c1ccc(F)cc1)nn2-c1ccccc1 | 99% (active)
NC(N)=Nc1ccc(OCCCCCOc2ccc(N=C(N)N)cc2)cc1 | 99% (active)
COC(=O)c1cccc(CNCc2ccc(-c3ccc(-c4nc5ccc(C(F)(F)F)cc5[nH]4)s3)cc2)c1 | 101% (active)
COc1ccc2ncc(C#N)c(CCN3CCC(NCc4ccc5c(c4)NC(=O)CO5)CC3)c2c1 | 99% (active)
CC(Nc1nc(Nc2ccc(F)cc2)nc(SCC(N)=O)n1)c1ccccc1 (stereo not drawn) | 90% (active)
Cn1ccnc1CNC(=O)c1ccc(-c2ccc(-c3nc4ccc(C(F)(F)F)cc4[nH]3)s2)cc1 | 101% (active)
COc1cc2c(cc1S(=O)(=O)c1ccc(NC(=O)c3cccc(C(F)(F)F)c3)cc1)CCN(C)CC2 | 92% (active)
CCOc1ccc2c(NN=Cc3cccc(F)c3)cc(C)nc2c1 | 100% (active)
Clc1ccc(OCc2ccccc2)c(-c2nc(-c3nc4ncc(Br)cc4[nH]3)cs2)c1 | 101% (active)
O=C(CC1CCCC1)Nc1ccc2c(c1)CCC2 | 93% (active)
Clc1ccccc1CNc1noc(-c2sccc2Br)n1 | 97% (active)
COc1ccc(NC(=O)Nc2ccc(-c3ccc(-c4nc5ccccc5[nH]4)cc3)cc2)cc1 | 100% (active)
Nc1cc(-c2cc3c(OCc4ccccc4)cccc3[nH]2)ccn1 | 85% (active)
CCNc1cc(C(=O)N[C@@H](Cc2ccccc2)[C@H](O)CNC2C3CC4CC(C3)CC2C4)cc(N2CCCCS2(=O)=O)c1 (stereo partly drawn) | 97% (active)
CCCNCc1ccc(-c2ccc(CN(C(=O)c3nn(-c4ccccc4)nc3C)C3CCOCC3)cc2)nc1 | 98% (active)
CN1CCCN(Cc2ccc(-c3cccc(NC(=O)c4cccc(C#N)c4)c3)cc2)CC1 | 101% (active)
COc1ccc(NC(=O)Nc2cccc(-c3ccc(-c4nc5ccc(C(F)(F)F)cc5[nH]4)cc3)c2)cc1 | 101% (active)
CCC(C)NS(=O)(=O)c1ccc2nc(Nc3ccc(C)c(Cl)c3)n(C3CCCCC3)c2c1 (stereo not drawn) | 99% (active)

Structure (SMILES) | growth inhibition
COc1ccc(N2CCN(CCCC/C=C/c3ccc(NC(=O)c4cc(Cl)cc(Cl)c4)cc3)CC2)c(OC)c1 | 99% (active)
CC(C)(C)c1ccc(CN2CCC(NC(=O)c3cc(-c4cccc(C(F)(F)F)c4)cs3)C2)cc1 (stereo not drawn) | 98% (active)
COc1ccccc1/C=C/C(=O)NCCC1CCN(CCCCCNC(=O)/C=C/c2ccc(Cl)c(Cl)c2)CC1 | 94% (active)
O=C(NC1CC1)c1cnc(N2CCC(Oc3ccc(Cl)cc3)CC2)c(Cl)c1 | 86% (active)
Cc1ccc(C=C2SC(=Nc3ccccc3)NC2=O)c(C)c1 | 93% (active)
O=C(Nc1cccc(-c2cc3ccccc3[nH]2)c1)C1CCN(Cc2ccccc2O)CC1 | 95% (active)
C=CCN(c1nc(NC)nc(NCc2c(OC)cccc2OC)n1)C1CCCC1 | 85% (active)
O=C(/C=C/c1ccc(Cl)c(Cl)c1)NCCCCCN1CCCC(C(=O)Nc2cccc(Cl)c2)C1 (stereo not drawn) | 99% (active)
CN(CCCNCc1ccc2ccccc2c1)CCCNCc1ccc2ccccc2c1 | 100% (active)
Fc1cccc(COc2ccc(Nc3ncnc4sc(C#CC5CCCCN5)cc34)cc2Cl)c1 (stereo not drawn) | 101% (active)
COc1ccc(-c2cc(NCc3ccc(-n4ccnc4)cc3)nc(Nc3ccccc3)n2)cc1 | 101% (active)
Cc1cc(NN=Cc2ccccc2Cl)c2cccc(C)c2n1 | 97% (active)
Cc1cc(CN2CCC(Nc3ncc(-c4ccsc4)c4nc(C(F)(F)F)ccc34)CC2)no1 | 81% (active)
O=C(/C=C/c1ccc(Cl)c(Cl)c1)NCCCCN1CCCN(C(=O)Nc2cc(Cl)cc(Cl)c2)CC1 | 97% (active)
NC1CCN(c2nc(NCCCc3ccc(O)cc3)nc(NCc3ccccc3-c3ccccc3)n2)CC1 | 102% (active)
O=C(Nc1cccc(C(F)(F)F)c1)Nc1nc2ccc([N+](=O)[O-])cc2s1 | 102% (active)
CC(=O)Nc1cccc(CNCc2ccc(-c3cnc(N4CCCC(c5ccccc5)C4)nc3)cc2)c1 (stereo not drawn) | 84% (active)
CS(=O)(=O)N(c1cccc(F)c1)c1cc(C(=O)N[C@@H](Cc2ccccc2)[C@H](O)CNCc2cccc(C(F)(F)F)c2)cc(N2CCCC2=O)c1 | 98% (active)
CN(C)CCNC(=O)c1ccc(-c2cnc3ccc(NCc4ccc(Cl)c(Cl)c4)nn23)cc1 | 98% (active)
